HT1080-NT tox: kills 2HG-producing HT-1080-NT fibrosarcoma cells | hit rate 1.6% among 360,000 | HT-1080-NT fibrosarcoma viability, CellTiter-Glo ATP luminescence, 48 h | AID 686970 | Potency, µM (top dose mostly 46.1 µM), for the others: at the top dose activity, negative = less viability, most hits filed as cytotoxic;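 note: NT is the 2HG producing partner of a matched IDH1 knockdown line; potency is the fitted concentration of half-maximal effect; 0% = DMSO-treated cells and -100% = media-only wells without cells; nearly all actives have a fitted effect of over 55% in size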
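Read-out is CellTiter-Glo luminescence after 10 minutes at room temperature, following 48 hours' compound treatment of HT-1080-NT cells (750 cells/well, RPMI, 5% FBS, 37 degrees C).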
IL-1B inflam inh: blocks inflammasome-driven IL-1 beta release; THP-1 LPS/ATP IL-1B secretion, AlphaLISA, 16 h; active compounds read low; activity change, % at 57.5 µM; hit rate 4.7% among 360,000; in the data active = activity change below about -50%; inconclusive = mostly about -30% to -49%
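THP-1 cells pretreated 1 hr with compounds (up to 57.5 uM final), then stimulated with LPS (250 ng/mL final) plus ATP (1.25 mM final); secreted IL-1B measured by AlphaLISA after 16 hr, decreased signal indicating inhibition.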
TDP1 cell noCPT: qHTS for Inhibitors of human tyrosyl-DNA phosphodiesterase 1 (TDP1): qHTS in cells in absence of CPT | DT40 Tdp1-/- hTDP1 cells, no CPT, ATP luminescence, 48 h | Potency, µM (titrated, usually from 46.2 µM), for the others: top-dose activity change, negative = growth inhibition, most hits filed as inhibitors | hit rate 15% among 420,000; note: potency is the fitted concentration of half-maximal effect; nearly all actives have a fitted effect of over 55% in size
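DT40 Tdp1-/-;hTDP1 cells, no CPT (DMSO vehicle only), 400 cells/well; compounds pin-transferred; ≥48 hr, 37 °C; CellTiter-Glo 30 min RT dark, luminescence read.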
HT1080 IDH1KD tx: HT-1080 IDH1 knockdown cell toxicity (counter line); HT-1080 IDH1 knockdown viability, ATP luminescence, 48 h; Potency, µM (top dose mostly 46.1 µM), for the others: at the top dose activity, negative = toxicity, usual class: cytotoxic; hit rate 2% among 360,000; AID 686971;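 note: potency is the fitted concentration of half-maximal effect; 0% = DMSO wells and -100% = cell-free medium wells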
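In this qHTS, HT-1080 cells depleted of IDH1 are exposed for 48 h at 37 °C to compound titrations. Toxicity is scored from CellTiter-Glo luminescence, with DMSO as full viability and medium alone as none.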
DT40 TDP1 CPT: DT40-hTDP1 cell growth loss with CPT. hit rate 12% among 420,000. chicken DT40 Tdp1-/-;hTDP1 cells + 20 nM CPT, ATP luminescence, 48 h. Potency, µM (titrated, usually from 46.2 µM), without a hit: top-dose activity change, negative = growth inhibition, hits mostly inhibitors. AID 686979; note: potency is the fitted concentration of half-maximal effect; nearly all actives have a fitted effect of over 55% in size
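Chicken DT40 Tdp1-/- cells complemented with human TDP1, 400 cells/well, exposed to compounds plus 20 nM camptothecin for at least 48 h at 37 C; viability read as ATP content by CellTiter-Glo luminescence.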
* = called active by the depositor; ? = inconclusive; . = not tested or not shown; [ ] = remark or other dose. Most compounds without a hit are left out; they make up all but 19% or so of the library. Unless noted, calls come from the whole dose curve; as a rule, active = well fitted curve in the direction sought with a large enough effect; inconclusive = small, poorly fitted or top-dose-only effect, or another doubt; inactive = no such curve, though single readings can be large; an effect the other way counts as inactive or inconclusive. Unless noted, % is set by controls: 0 for no effect and ±100 for the full control effect.

SMILES	HT1080-NT tox	IL-1B inflam inh	TDP1 cell noCPT	HT1080 IDH1KD tx	DT40 TDP1 CPT
O=C1CCCCN1CC(=O)N1CCCC(Nc2ccc(F)c(F)c2)C1 (configuration not stated)	7%	10	?	22%	21µM*
O=C(CSc1nnc(-c2ccc(O)cc2)n1Cc1ccco1)c1cccs1	5%	-3	?	-11%	?
COc1ccc(C2CC(O)(c3ccccc3)Oc3cc(OC)cc(OC)c32)cc1 (configuration not stated)	-5%	?	?	-1%	23µM*
CCCCCCCCCCCCCCCCCCOCC(O)CO (configuration not stated)	.	.	-4%	.	-23%
N#C/C(=C\c1ccc(O)c(O)c1)C(=O)N1CCCC1	?	31	13µM*	-14%	?
O=Cc1ccc(CS)cc1	.	.	-21%	.	-5%
O=S(=O)(c1ccc2ccccc2c1)N(CC1CO1)c1ccccc1 (configuration not stated)	?	-8	?	-24%	13µM*
C(=N\c1nccs1)/c1cccnc1	3%	13	-8%	3%	-14%
O=C(Nc1ccc(F)c(Cl)c1)c1cc(C2CCCCN2C(=O)c2ccccc2)on1 (configuration not stated)	?	-12	6.5µM*	?	8.2µM*
CCCc1cc(-c2ccc(O)c(OCC)c2)c(C#N)c(N)n1	-17%	4	?	?	-26%
Cc1ccccc1OCC(=O)N(Cc1nc(-c2ccccc2)no1)C(C)C	?	?	?	-5%[9.24 µM]	?
CC(C)(CC(=O)N1CCN(c2ccc(Cl)cc2)CC1)CC1=NS(=O)(=O)c2ccccc2N1	?	-51*	12µM*	-28%	18µM*
O=C(NCC1CCCO1)c1ccc(Oc2ccc([N+](=O)[O-])cc2)cc1 (configuration not stated)	?	-10	23µM*	3%	?
CCc1nc2ccc(C(=O)NCCc3ccccn3)cn2c1N(C)Cc1nccs1	5%	-11	16µM*	6%	?
CCn1nc(C(=O)Nc2ccc(Cl)c(S(=O)(=O)N3CCOCC3)c2)c2ccccc2c1=O	-8%	16	16µM*	-4%	?
Cc1ccsc1C(=O)OCC(=O)c1cc(C)n(C)c1C	-6%	-12	?	-3%	-23%
Cc1cc(C(=O)COC(=O)c2cnccn2)c(C)n1-c1ccc(Br)cc1	8%	13	?	-7%	-9%
CCOC(=O)c1[nH]cnc1C(=O)Nc1ccc(Cl)cc1	24%	-11	-9%	10%	-30%
CC1=CCC2C(=O)N(c3cccc(C(=O)N(C)C4CCCCC4)c3)C(=O)C2C1 (configuration not stated)	5%	-21	-25%	1%	-29%
O=C(NCC(=O)N1CCN(c2ccc(C(F)(F)F)cn2)CC1)c1ccc(Br)o1	1%	9	6.5µM*	0%	21µM*
CC(=O)N1CCc2cc(S(=O)(=O)NC(Cc3ccccc3)C(=O)Nc3ccc(Cl)cc3)ccc21 (configuration not stated)	.	.	-26%	.	-21%
COc1ccc2c(Sc3ccc(Cl)cc3)c(C(=O)NCCCN3CCCCC3)[nH]c2c1	.	.	23µM*	.	23µM*
COc1ccc2nc3oc(C(=O)Nc4cccc(C(F)(F)F)c4)cc3cc2c1	.	.	12µM*	.	13µM*
O=C(Nc1ccc(N2CCN(C(=O)c3ccccc3)CC2)cc1)c1cccnc1	24%	-58*	-19%	3%	-18%
CCN(CC)C(=O)c1cccnc1	.	.	-19%	.	6%
SMILES	HT1080-NT tox	IL-1B inflam inh	TDP1 cell noCPT	HT1080 IDH1KD tx	DT40 TDP1 CPT
CN(C(=O)c1cccc(NC(=O)Cc2ccc(NC(=O)C3CCCN(C(=O)C4CCCCC4)C3)cc2)c1)C1CC1 (configuration not stated)	13%	26	?	7%	?
COCCCn1cc(CN2CC(N3CCN(Cc4ccccc4F)CC3)CS2(=O)=O)nn1 (configuration not stated)	24%	-2	-9%	7%	-10%
COc1ccc(S(=O)(=O)c2cn(C)c3cc(N4CCCCCC4)c(F)cc3c2=O)cc1	.	.	15µM*	.	18µM*
O=C(Nc1ccc(F)cc1)C(c1ccccc1OC(F)(F)F)N1CCN(C(=O)c2ccco2)CC1 (configuration not stated)	-13%	7	?	-8%	?
CC1CCCCN1c1ncnc2ccccc12 (configuration not stated)	18µM*	-25	10µM*	1%	23µM*
O=S(=O)(c1ccc(Cl)cc1)c1nc(-c2cccs2)oc1N1CCCCC1	.	.	16µM*	.	?
O=C(O)c1ccc(-n2cccc2/C=C2/SC(=O)N(CC(=O)N3CCCC3)C2=O)cc1	1%	11	4%	5%	-1%
Cc1ccc(S(=O)(=O)CC(=O)N2CCN(c3cccc(C(F)(F)F)c3)CC2)cc1	-3%	-1	21µM*	5%	16µM*
C[C@@H]1CN([C@@H](C)CO)C(=O)Cc2cc(NC(=O)Nc3ccc(F)cc3)ccc2O[C@@H]1CN(C)Cc1ccc(Cl)c(Cl)c1	18µM*	-54*	15µM*	?	?
COc1ccc(-n2c(CNC(=O)c3ccc(OC)cc3OC)nnc2SC)cc1	.	.	-24%	.	16%[9.04 µM]
O=C(CSc1nc(=O)n(Cc2ccncc2)c2c1CCC2)Nc1cccc(F)c1	.	.	?	.	-28%
O=C(Nc1ccc(O)c(-c2nc3ccccc3o2)c1)c1ccc(Br)cc1	.	.	-4%	.	-5%
CCc1ccc2occ(CC(=O)Nc3ccc(C)c(C)c3)c2c1	.	.	13µM*	.	?
O=c1c2ccccc2nc2n1CCCCC2	5%	19	-13%	1%	-8%
Cc1cccc(-n2ncc(C(=O)N3CCOCC3)c2C2CCN(C(=O)OC(C)(C)C)CC2)c1	.	.	-7%	.	-11%
CCCN(C)C1CN(Cc2cn(Cc3ccc(C)cc3)nn2)S(=O)(=O)C1 (configuration not stated)	0%	-3	-20%	2%	-12%
CC1(C)O[C@H]2[C@@H](O1)[C@@H](C(=O)Nc1cc(F)ccc1F)O[C@@H]1OC(C)(C)O[C@@H]12	.	.	-6%	.	-7%
CCN(CC)C(=O)c1scc2c1OCCO2	-2%	-56*	-20%	-3%	-3%
CCCCCC[N+](C)(C)CCSSCC[N+](C)(C)CCCCCC	11%	-11	-5%	1%	-7%
Cc1cc(C)c(C#N)c(=N)o1	-4%	0	26µM*	0%	21µM*
O=C(CSc1nnnn1C1CC1)N1CCN(c2cccc(Cl)c2)CC1	-13%	-19	?	-2%	?
O=C(CSc1nnc(NC(=O)c2ccco2)s1)NCc1ccc2c(c1)OCO2	-7%	-5	18µM*	-3%	-25%
COc1ccc(-c2cc3nc(C)c(CCC(=O)Nc4ccccc4C(C)=O)c(C)n3n2)c(OC)c1	.	.	-18%	.	10%
